Measured values from PubChem BioAssay AID651602 (The Scripps Research Institute Molecular Screening Center, 2012).
Screen size: about 360,000 compounds; about 950 (0.26%) were called active. The list comes from a sample in which actives are over-represented; it also holds similar structures and randomly drawn compounds. A number with no mark means an inactive call. No stated cut-off is given here; in the data, active means inhibition above about 11%; inactive means the rest.

Experiment: growth loss of phage-infected E. coli, primary screen, RecBCD inhibitor project, absorbance, with phage, HTS (AID 651602)
Details: at 11.9 µM, active compounds read high

| SMILES | inhibition |
| --- | --- |
| COC(=O)C1=C(C)N(Cc2ccccc2C(F)(F)F)C(=NCc2ccc(OC)cc2)NC1c1cccc(C(F)(F)F)c1 (stereo unspecified) | 5.38% |
| O=C1c2ccccc2C2=Nc3ccccc3SC(c3ccccc3F)C12 (stereo unspecified) | 19.6% (active) |
| Cc1cccc(NS(=O)(=O)c2cccc(C(=O)NNC(=O)c3ccccc3O)c2)c1 | 5.15% |
| CCCN1C(=O)c2[nH]nc(-c3ccccc3)c2C1c1ccccc1 (stereo unspecified) | 1.78% |
| CN1C(=O)C2CC(O)C(SC3CC4C(=O)N(C)C(=O)C4CC3O)CC2C1=O (stereo unspecified) | 5.11% |
| CC(C)(C)C(=O)Nc1c(Br)c(C2CC2)nn1-c1ccccc1 | 97.8% (active) |
| CC(C)c1ccc(NC(=O)CCN2C(=O)c3ccc([N+](=O)[O-])cc3C2=O)cc1 | -0.16% |
| COC(=O)c1c(-c2ccc(OC)cc2)c2c(c3c4cc(OC)ccc4n(S(=O)(=O)c4ccc(F)cc4)c13)C(=O)N(C)C2 | 2.25% |
| Cc1cc2c(nc1C)CCCN2C | 1.32% |
| CCCCCCCCN1C(=O)[C@@H](CC(=O)N2CCN(C(=O)OCC)CC2)C[C@@]2(C(=O)OC)C1=C[C@H](C1CCCC1)O[C@@H]2C | 0.85% |
| O=C(NN=Cc1ccco1)C(=O)Nc1ccc(Cl)c([N+](=O)[O-])c1 | 1.23% |
| CCn1cc(C(=O)NCCO)c(=O)c2cc(F)c(N3CCN(C)CC3)cc21 | 92.5% (active) |
| COC(=O)[C@]12C[C@H](CC(=O)NCCc3ccccc3OC)C(=O)N(Cc3ccccc3)C1=C[C@H](C(C)C)O[C@@H]2C1CC1 | 1.94% |
| CC[C@H]1OC(=O)[C@H](C)[C@@H](O[C@H]2C[C@@](C)(OC)[C@@H](O)[C@H](C)O2)[C@H](C)[C@@H](O[C@@H]2O[C@H](C)C[C@H](N(C)C)[C@H]2O)[C@](C)(O)C[C@@H](C)[C@@H]2N[C@@H](COCCOC)O[C@H]([C@H]2C)[C@]1(C)O | 39.4% (active) |
| CCn1c(=O)cc(SCC(=O)NCc2ccc3c(c2)OCO3)c2ccccc21 | 1.95% |
| CN[C@H]1C[C@H]2c3[nH]c4c(-c5ccccc5)cccc4c3CCN2C(=O)[C@H]1[C@H](C)O | 1.58% |
| C/C(=N\Nc1ccc(Cl)nn1)c1ccccc1O | -5.1% |
| O=C(NNC(=O)c1ccccc1O)c1ccccc1O | 30% (active) |
| N#Cc1cccc(C(=O)NCC2CCN(C(=O)C(=O)c3cc4ccccc4o3)CC2)c1 | 1.78% |
| CCOC(=O)c1ccc(NC(=O)CCn2c(=O)oc3ccccc32)cc1 | 1.49% |
| COc1ccc(-c2ccc3c(n2)CCCN3S(=O)(=O)c2ccc(C)cc2)cc1 | 4.42% |

| SMILES | inhibition |
| --- | --- |
| CC(C)(C)OC(=O)N/N=C/c1ccc(C(=O)O)cc1 | 1.87% |
| CN(O)C(=S)c1ccccc1 | 28.3% (active) |
| Cc1ccc2nc(CN(C)C(=O)[C@@H](Cc3ccccc3)NC(=O)[C@H]3O[C@@H](n4ccc(=O)[nH]c4=O)[C@H](O)[C@@H]3O)[nH]c2c1 | 2.03% |
| CCCCCCCCN1C(=O)[C@@H](CC(=O)NCc2ccc(C)o2)C[C@@]2(C(=O)OC)C1=C[C@H](C(C)(C)C)O[C@@H]2C | 4.26% |
| CCCCOCC1CN(CCCC)S(=O)(=O)c2c(Oc3ccc(F)cc3)cccc2O1 (stereo unspecified) | 5.95% |
| Nc1nc2c(ncn2[C@@H]2O[C@H](C(=O)N[C@H](Cc3ccccc3)C(=O)NCC3CCCCC3)[C@@H](O)[C@H]2O)c(=O)[nH]1 | 0.31% |
| Cc1ccc(N)cc1CN1CCN(c2ncc(Cc3ccccc3)cn2)CC1 | 1.25% |
| CCCCCCCCN1C(=O)[C@@H](CC(=O)NCc2ccccc2)C[C@@]2(C(=O)OC)C1=C[C@H](C(C)(C)C)O[C@@H]2C | 1.01% |
| CCOc1ccc(N(CC(=O)NC2CCCCCC2)S(=O)(=O)c2c(C)[nH]c(=O)[nH]c2=O)cc1 | 80.4% (active) |
| O=C(NNS(=O)(=O)Cc1ccccc1)c1ccc([N+](=O)[O-])cc1 | 4.99% |
| OC(c1ccccc1)(c1ccccc1)C1CCN(CCCOc2ccc(-c3ccsc3)cc2)CC1 | -2.69% |
| O=C(CSc1ccc(-c2ccc(-n3cccn3)cc2)nn1)Nc1ccc([N+](=O)[O-])cc1 | -0.99% |
| CCNC(=S)N(CCc1c(C)[nH]c2ccc(C)cc12)Cc1ccco1 | 13.2% (active) |
| CC(C)CNc1cccc2c1S(=O)(=O)N[C@H](CC(C)C)CO2 | 2% |
| Cc1c(C=O)c2ccccc2n1CC(=O)O | 0.31% |
| C=CCNC(=O)CSc1nc2sc(C)c(C)c2c(=O)[nH]1 | 97.6% (active) |
| CC(C)Oc1ccc(/C=N/NC(=O)c2nnn(-c3nonc3N)c2CN(C)C2CCCCC2)cc1 | 2.44% |
| O=[N+]([O-])c1cc([N+](=O)[O-])c2cccnc2c1O | -2.95% |
| CC[C@H](C)[C@H]1CNC(=O)C(=O)N1CC1CCN(CCc2ccc(OC)c(OC)c2)CC1 | 1.03% |
| CCCCCCCCN1C(=O)[C@@H](CC(=O)NCCCC)C[C@@]2(C(=O)OC)C1=C[C@H](C(C)(C)C)O[C@@H]2C | 3.8% |
